Results: ChEMBL document CHEMBL1961873, “Compounds: GSK PKIS; Assays: Nanosyn kinase panel” (2012)

Tests used:
[1] = biological target: Fibroblast growth factor receptor 4 (Homo sapiens) (UniProt P22455); settings: at 1 µM;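 also: reported figure is the averaged percent inhibition of FGFR4, from the GSK PKIS kinase screening panel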
[2] = biological target: Tyrosine-protein kinase Fgr (Homo sapiens) (UniProt P09769); settings: at 0.1 µM
[3] = biological target: Tyrosine-protein kinase Fgr (Homo sapiens) (UniProt P09769); settings: at 1 µM
[4] = biological target: Vascular endothelial growth factor receptor 1 (Homo sapiens) (UniProt P17948); settings: at 0.1 µM
[5] = biological target: Vascular endothelial growth factor receptor 1 (Homo sapiens) (UniProt P17948); settings: at 1 µM
[6] = biological target: Receptor-type tyrosine-protein kinase FLT3 (Homo sapiens) (UniProt P36888); settings: at 0.1 µM
[7] = biological target: Receptor-type tyrosine-protein kinase FLT3 (Homo sapiens) (UniProt P36888); settings: at 1 µM
[8] = system: T1, Receptor-type tyrosine-protein kinase FLT3 (Homo sapiens), P36888 [D835Y]; settings: at 0.1 µM
T1 sequence (whole entry): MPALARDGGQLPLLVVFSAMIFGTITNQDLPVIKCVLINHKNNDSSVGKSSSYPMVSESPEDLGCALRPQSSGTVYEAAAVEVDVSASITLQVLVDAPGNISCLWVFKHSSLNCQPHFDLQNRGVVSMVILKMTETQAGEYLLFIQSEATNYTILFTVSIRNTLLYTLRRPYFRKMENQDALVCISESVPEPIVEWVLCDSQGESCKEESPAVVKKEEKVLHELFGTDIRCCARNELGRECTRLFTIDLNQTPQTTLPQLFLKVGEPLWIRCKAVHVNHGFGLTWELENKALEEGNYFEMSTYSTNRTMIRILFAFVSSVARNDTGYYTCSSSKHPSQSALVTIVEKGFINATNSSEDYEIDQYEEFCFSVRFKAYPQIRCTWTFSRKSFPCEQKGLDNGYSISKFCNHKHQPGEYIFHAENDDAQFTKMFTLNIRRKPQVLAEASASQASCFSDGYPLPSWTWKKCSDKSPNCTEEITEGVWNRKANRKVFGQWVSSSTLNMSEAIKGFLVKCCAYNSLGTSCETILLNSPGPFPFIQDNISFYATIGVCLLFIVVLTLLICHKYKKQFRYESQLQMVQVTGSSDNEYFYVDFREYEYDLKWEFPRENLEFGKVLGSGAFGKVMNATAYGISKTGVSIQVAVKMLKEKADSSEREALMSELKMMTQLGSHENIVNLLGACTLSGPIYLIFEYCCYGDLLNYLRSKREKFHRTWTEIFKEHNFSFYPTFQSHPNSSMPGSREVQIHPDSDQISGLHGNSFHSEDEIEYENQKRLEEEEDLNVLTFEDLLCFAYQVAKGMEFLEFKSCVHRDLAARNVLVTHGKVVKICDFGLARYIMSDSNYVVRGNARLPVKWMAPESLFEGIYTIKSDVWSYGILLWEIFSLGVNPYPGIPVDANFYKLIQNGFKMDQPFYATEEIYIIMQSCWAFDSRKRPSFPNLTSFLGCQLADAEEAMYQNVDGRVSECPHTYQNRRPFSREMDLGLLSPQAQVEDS

[9] = biological target: Non-receptor tyrosine-protein kinase TYK2 (Homo sapiens) (UniProt P29597); settings: at 1 µM;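 also: values are mean percent inhibition of TYK2 kinase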
[10] = biological target: T2, Tyrosine-protein kinase receptor TYRO3 (Homo sapiens) (UniProt Q06418); settings: at 0.1 µM
T2 sequence (whole entry): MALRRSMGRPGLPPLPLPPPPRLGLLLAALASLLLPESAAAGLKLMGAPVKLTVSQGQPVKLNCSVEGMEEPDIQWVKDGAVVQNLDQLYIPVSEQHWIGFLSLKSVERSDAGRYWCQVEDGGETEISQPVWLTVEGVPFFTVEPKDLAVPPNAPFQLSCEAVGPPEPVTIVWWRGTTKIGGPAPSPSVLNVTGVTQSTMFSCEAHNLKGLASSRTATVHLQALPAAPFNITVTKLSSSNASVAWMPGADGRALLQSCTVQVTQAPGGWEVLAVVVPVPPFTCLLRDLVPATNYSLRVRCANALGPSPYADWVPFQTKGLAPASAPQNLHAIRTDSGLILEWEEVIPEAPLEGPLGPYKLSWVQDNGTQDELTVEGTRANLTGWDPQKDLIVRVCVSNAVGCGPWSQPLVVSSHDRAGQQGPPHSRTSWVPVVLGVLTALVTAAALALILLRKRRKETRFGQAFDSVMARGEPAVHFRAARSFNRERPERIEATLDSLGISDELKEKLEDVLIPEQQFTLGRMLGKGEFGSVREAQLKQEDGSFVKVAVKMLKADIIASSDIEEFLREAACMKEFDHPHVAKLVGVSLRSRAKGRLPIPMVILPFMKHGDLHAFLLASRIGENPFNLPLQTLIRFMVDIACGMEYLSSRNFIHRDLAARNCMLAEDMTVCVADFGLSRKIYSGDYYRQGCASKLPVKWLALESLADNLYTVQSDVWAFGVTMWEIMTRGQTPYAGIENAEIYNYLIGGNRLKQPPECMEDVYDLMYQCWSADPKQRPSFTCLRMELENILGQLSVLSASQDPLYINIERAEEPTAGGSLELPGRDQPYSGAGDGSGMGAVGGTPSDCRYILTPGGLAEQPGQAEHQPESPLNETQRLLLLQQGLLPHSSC

[11] = biological target: T2, Tyrosine-protein kinase receptor TYRO3 (Homo sapiens); settings: at 1 µM
[12] = biological target: Tyrosine-protein kinase Yes (Homo sapiens) (UniProt P07947); settings: at 0.1 µM
[13] = biological target: Tyrosine-protein kinase Yes (Homo sapiens) (UniProt P07947); settings: at 1 µM
[14] = biological target: T3, Tyrosine-protein kinase ZAP-70 (Homo sapiens) (UniProt P43403); settings: at 0.1 µM
T3 sequence (whole entry): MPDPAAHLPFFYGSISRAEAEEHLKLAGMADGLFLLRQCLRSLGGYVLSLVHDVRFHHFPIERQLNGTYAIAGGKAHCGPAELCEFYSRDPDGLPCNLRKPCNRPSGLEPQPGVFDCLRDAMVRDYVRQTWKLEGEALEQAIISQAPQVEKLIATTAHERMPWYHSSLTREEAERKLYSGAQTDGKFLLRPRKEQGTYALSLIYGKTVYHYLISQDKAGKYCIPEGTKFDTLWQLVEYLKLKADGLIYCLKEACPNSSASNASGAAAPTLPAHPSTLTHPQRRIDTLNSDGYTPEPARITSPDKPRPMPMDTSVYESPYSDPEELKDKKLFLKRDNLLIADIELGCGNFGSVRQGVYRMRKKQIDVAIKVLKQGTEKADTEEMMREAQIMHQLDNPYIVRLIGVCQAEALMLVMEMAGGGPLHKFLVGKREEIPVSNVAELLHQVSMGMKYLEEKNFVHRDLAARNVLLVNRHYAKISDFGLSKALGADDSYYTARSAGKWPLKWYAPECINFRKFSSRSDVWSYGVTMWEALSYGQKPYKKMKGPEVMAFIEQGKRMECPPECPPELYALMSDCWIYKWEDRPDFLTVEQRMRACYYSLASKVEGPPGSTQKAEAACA

[15] = biological target: T3, Tyrosine-protein kinase ZAP-70 (Homo sapiens); settings: at 1 µM
[16] = biological target: Serine/threonine-protein kinase B-raf (Homo sapiens) (UniProt P15056); settings: at 0.1 µM
[17] = biological target: Serine/threonine-protein kinase B-raf (Homo sapiens) (UniProt P15056); settings: at 1 µM
[18] = system: Serine/threonine-protein kinase B-raf (Homo sapiens), P15056 [V600E]; settings: at 0.1 µM
[19] = system: Serine/threonine-protein kinase B-raf (Homo sapiens), P15056 [V600E]; settings: at 1 µM
[20] = biological target: RAF proto-oncogene serine/threonine-protein kinase (Homo sapiens) (UniProt P04049); settings: at 0.1 µM;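 also: values are mean CRAF kinase inhibition from profiling of the GSK Published Kinase Inhibitor Set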

Serine/threonine-protein kinase B-raf (Homo sapiens), P15056 [V600E], sequence (P15056 whole entry V600E): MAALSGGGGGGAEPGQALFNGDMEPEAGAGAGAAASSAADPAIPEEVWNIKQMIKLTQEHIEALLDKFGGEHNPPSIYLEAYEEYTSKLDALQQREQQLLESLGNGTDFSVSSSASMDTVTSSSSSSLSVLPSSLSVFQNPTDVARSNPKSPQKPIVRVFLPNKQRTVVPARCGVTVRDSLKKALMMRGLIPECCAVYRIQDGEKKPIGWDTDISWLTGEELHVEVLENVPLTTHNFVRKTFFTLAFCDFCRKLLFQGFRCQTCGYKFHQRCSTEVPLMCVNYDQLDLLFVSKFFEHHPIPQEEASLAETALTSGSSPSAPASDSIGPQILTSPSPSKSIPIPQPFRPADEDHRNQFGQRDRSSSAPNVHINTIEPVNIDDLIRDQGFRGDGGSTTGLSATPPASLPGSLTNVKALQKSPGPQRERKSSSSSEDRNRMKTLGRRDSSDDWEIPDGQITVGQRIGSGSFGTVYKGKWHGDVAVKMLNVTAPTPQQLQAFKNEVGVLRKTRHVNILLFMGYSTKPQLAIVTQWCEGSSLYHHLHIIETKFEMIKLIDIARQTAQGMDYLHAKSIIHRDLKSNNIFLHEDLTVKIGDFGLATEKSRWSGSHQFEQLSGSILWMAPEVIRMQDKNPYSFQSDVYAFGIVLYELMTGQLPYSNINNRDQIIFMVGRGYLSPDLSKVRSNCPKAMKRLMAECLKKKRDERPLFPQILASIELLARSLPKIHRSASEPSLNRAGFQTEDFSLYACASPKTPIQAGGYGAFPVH
Tyrosine-protein kinase Yes (Homo sapiens), sequence (P07947 2-543 limits assumed): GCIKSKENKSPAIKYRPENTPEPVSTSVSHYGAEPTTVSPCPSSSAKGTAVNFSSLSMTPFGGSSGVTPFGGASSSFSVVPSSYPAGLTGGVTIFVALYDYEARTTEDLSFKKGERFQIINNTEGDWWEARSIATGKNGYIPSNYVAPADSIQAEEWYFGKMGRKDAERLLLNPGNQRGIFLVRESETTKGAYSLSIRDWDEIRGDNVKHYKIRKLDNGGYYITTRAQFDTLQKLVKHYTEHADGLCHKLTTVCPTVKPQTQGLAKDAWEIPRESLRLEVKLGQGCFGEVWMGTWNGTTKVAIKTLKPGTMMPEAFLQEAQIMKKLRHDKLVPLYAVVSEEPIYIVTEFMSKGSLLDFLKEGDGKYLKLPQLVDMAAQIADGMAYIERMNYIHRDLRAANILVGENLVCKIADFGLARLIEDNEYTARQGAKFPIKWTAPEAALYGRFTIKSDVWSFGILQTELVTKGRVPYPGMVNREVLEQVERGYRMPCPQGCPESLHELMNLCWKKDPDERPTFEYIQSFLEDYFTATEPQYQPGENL
Fibroblast growth factor receptor 4 (Homo sapiens), sequence (P22455 22-802 limits assumed): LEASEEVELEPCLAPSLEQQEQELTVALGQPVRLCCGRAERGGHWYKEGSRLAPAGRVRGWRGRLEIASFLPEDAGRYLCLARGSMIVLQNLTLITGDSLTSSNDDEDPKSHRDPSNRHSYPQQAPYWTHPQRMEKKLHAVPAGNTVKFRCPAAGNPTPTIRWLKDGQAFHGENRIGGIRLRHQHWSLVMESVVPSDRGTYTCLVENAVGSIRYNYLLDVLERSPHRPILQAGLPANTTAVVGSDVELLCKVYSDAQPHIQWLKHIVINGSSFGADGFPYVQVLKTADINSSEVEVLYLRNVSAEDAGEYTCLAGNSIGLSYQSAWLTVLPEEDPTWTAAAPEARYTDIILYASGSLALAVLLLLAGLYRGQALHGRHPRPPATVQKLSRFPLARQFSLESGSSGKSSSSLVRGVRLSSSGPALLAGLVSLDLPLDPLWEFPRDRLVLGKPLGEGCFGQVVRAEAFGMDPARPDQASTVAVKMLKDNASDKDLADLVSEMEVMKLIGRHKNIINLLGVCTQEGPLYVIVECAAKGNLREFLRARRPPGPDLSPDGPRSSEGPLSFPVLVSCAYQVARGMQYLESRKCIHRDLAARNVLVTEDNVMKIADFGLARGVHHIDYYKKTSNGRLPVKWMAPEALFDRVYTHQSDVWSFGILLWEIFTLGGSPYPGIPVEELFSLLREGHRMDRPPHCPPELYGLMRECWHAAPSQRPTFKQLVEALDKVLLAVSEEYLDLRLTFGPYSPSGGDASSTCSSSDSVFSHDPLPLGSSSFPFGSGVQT
Serine/threonine-protein kinase B-raf (Homo sapiens), sequence (P15056 whole entry): as the sequence (P15056 whole entry V600E) above, with E600V counted along it
Vascular endothelial growth factor receptor 1 (Homo sapiens), sequence (P17948 whole entry): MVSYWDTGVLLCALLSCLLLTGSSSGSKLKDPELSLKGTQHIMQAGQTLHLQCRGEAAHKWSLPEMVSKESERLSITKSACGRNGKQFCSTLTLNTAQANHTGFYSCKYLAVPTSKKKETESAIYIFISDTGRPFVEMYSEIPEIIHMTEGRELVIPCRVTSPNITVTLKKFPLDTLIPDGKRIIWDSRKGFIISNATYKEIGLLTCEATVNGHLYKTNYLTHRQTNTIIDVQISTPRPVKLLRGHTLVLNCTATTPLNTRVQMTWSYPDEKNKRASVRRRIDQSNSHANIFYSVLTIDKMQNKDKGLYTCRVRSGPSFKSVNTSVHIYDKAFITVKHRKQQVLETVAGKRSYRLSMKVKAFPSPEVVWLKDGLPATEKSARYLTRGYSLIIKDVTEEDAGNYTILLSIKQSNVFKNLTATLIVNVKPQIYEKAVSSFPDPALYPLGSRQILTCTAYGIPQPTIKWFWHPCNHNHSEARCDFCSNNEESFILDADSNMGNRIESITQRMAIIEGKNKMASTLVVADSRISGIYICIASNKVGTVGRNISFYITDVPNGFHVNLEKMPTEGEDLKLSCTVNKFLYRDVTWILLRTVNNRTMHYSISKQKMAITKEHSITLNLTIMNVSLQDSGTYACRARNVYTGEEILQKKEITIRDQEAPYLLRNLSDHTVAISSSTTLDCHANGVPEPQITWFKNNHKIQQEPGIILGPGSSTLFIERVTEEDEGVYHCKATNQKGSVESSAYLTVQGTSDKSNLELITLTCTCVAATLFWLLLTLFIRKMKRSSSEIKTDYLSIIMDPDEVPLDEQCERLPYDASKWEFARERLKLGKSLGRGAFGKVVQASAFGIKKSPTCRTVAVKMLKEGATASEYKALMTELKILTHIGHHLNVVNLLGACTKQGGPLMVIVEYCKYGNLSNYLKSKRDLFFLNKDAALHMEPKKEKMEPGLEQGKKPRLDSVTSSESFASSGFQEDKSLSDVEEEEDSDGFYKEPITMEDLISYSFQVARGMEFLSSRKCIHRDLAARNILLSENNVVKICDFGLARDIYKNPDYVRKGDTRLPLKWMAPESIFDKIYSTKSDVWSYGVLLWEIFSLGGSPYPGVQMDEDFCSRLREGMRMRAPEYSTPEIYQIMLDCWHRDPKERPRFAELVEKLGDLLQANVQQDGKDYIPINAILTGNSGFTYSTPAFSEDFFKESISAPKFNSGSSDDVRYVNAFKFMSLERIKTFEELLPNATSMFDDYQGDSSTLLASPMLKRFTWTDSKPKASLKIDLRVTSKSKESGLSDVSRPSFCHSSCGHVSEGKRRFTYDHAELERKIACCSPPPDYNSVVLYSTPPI
Non-receptor tyrosine-protein kinase TYK2 (Homo sapiens), sequence (P29597 whole entry): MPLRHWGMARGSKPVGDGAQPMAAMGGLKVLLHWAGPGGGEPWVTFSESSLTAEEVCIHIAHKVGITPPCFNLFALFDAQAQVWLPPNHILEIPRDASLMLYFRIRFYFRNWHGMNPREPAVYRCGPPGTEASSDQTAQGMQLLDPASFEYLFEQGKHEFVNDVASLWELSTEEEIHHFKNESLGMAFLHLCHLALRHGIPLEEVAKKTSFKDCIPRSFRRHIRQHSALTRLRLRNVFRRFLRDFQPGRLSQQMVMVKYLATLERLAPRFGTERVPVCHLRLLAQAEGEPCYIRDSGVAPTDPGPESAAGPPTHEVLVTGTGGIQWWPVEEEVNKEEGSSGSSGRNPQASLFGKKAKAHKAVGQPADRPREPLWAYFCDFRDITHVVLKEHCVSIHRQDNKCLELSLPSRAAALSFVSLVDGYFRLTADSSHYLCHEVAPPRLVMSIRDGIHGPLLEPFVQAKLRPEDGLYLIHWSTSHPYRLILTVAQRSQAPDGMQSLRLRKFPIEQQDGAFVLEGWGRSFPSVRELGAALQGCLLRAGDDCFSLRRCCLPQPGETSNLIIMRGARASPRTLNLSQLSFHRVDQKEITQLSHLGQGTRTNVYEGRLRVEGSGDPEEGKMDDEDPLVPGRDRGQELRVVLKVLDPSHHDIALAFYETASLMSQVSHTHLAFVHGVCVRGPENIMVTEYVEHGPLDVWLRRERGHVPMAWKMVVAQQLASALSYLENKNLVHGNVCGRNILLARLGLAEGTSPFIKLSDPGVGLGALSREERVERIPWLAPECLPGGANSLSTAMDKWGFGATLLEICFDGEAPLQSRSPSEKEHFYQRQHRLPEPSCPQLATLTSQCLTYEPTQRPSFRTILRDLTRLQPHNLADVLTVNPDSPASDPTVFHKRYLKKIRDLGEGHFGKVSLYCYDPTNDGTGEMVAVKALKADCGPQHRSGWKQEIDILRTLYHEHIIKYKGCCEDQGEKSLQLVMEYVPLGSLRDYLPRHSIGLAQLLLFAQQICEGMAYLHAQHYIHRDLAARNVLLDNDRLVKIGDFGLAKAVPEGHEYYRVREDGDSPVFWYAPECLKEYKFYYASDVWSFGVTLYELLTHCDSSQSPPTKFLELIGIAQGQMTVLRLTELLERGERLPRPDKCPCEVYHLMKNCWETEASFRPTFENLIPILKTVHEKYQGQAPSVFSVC

Row | Compound | inhibition [1] [%] | inhibition [2] [%] | inhibition [3] [%] | inhibition [4] [%] | inhibition [5] [%] | inhibition [6] [%] | inhibition [7] [%] | inhibition [8] [%] | inhibition [9] [%] | inhibition [10] [%] | inhibition [11] [%] | inhibition [12] [%] | inhibition [13] [%] | inhibition [14] [%] | inhibition [15] [%] | inhibition [16] [%] | inhibition [17] [%] | inhibition [18] [%] | inhibition [19] [%] | inhibition [20] [%]
1 | COc1ccc(-c2coc3ncnc(N)c23)cc1 | 1.55 | 0.55 | 5.25 | -1.7 | 2.37 | 2.97 | 4.59 | 3.34 | -3.97 | 2.29 | 0.37 | 1.25 | 2.89 | 0.06 | 4.55 | 4.66 | 7.42 | 6.07 | 6.81 | 2.99
2 | NS(=O)(=O)c1ccc(N/N=C2\C(=O)Nc3ccc(C(=O)NCCc4c[nH]cn4)cc32)cc1 | 2.39 | 4.54 | 19.1 | 2.21 | 10.7 | 7.03 | 23.4 | 8.84 | 0.3 | 5.07 | 21.7 | 2.67 | 11.8 | 1.45 | 5.13 | 7 | 16.5 | 6.04 | 15.9 | -2.7
3 | CCN1CCC(CC(=O)Nc2n[nH]c3nc(-c4cccs4)c(Br)cc23)CC1 | 1.97 | -0.94 | 0.5 | 0.44 | 3.83 | -0.9 | 9.19 | 3.26 | 2.37 | -1.49 | 0.12 | -2.01 | 2.56 | -3.15 | -1.71 | -3.34 | -4.88 | -3.29 | -4.51 | 3.42
4 | COc1ccc2cc(-c3c(-c4ccncc4)nc(-c4ccc([S+](C)[O-])cc4)n3C)ccc2c1 (stereo not given) | 1.73 | 1.14 | 6.14 | -2.5 | -1.05 | 1.98 | 1.93 | -0.4 | -4.84 | 0.64 | 0.86 | 2.16 | 8.42 | 1.94 | 2.34 | 3.84 | 5.05 | 4.92 | 4.5 | 0.38
5 | COc1cc2c(cc1Nc1nc(N3CCc4ccccc43)c3cc[nH]c3n1)N(C(=O)CN(C)C)CC2 | 0.78 | -0.2 | 3.44 | 1.49 | 2.02 | 0.56 | -1.35 | -2.55 | -2.82 | 1.61 | 1.54 | -0.07 | -1.83 | 1.18 | – | 1.69 | 2.22 | 1.91 | 1.68 | -4.52
6 | N#Cc1c(NC(=O)c2cccc3ccccc23)sc2c1CCCC2 | -0.35 | 1.53 | 5.24 | -0.49 | 0.41 | 2.28 | 2.23 | 3.1 | -3.92 | 2.98 | 2.06 | 3.08 | 2.43 | 2.19 | 4.42 | 4.29 | 5.63 | 4.43 | 5.4 | -0.45
7 | COc1cc2ncn(-c3cc(OCc4ccccc4Cl)c(C(N)=O)s3)c2cc1OC | 2.76 | 3.61 | 19.1 | 0.69 | 9.81 | 0.85 | 3.62 | -2.29 | 2.41 | 1.87 | 9.65 | 3.58 | 17.9 | -2.94 | 0.47 | 2.05 | 2.15 | 1.45 | 2.82 | 0.16
8 | COc1ccccc1Nc1ncc(-c2ccccc2)o1 | 0.7 | 5.21 | 12.1 | 4.3 | 16.4 | 61 | 87.2 | 5.09 | -0.92 | 1.91 | 2.12 | 2.01 | 6.48 | 0.73 | 4.36 | 6.58 | 7.19 | 4.73 | 3.58 | 3.32
9 | O=C1NC(=O)C(N2CCc3ccccc32)=C1c1ccc(Cl)cc1 | 1.44 | 2.39 | 8.07 | 1.82 | 5.14 | 2.06 | 5.05 | -2.14 | -4.27 | 3.4 | 3.19 | 0.13 | 1.35 | 3.14 | 4.58 | 6 | 7.8 | 6.55 | 6.79 | 0.98
10 | COC(=O)Nc1nc2cc(Oc3cccc(NC(=O)Nc4cc(C(F)(F)F)ccc4F)c3)ccc2[nH]1 | 0.74 | 1.17 | 3.3 | 2.97 | 25.7 | -3.12 | 3.93 | 1.62 | 1.94 | -1.36 | -0.81 | 0.2 | 3.07 | 0.93 | 1.74 | -0.27 | 4.25 | 0.34 | 6.29 | -0.45
11 | O=C1NC(=O)C(c2ccc(Cl)cc2)=C1Nc1ccc(Cl)c(C(=O)O)c1 | 1.95 | 0.15 | 2.1 | 0.79 | 2.99 | -0.57 | 1.93 | -7.38 | 0.43 | -0.81 | -3.28 | -3.3 | 0.94 | -3.81 | -2.06 | -1.66 | -3.28 | -4 | -3.77 | -4.76
12 | Cc1cc(O)cc(C)c1/C=C/c1cncc(-c2nn[nH]n2)c1 | 0.95 | 9.4 | 51.5 | 3.27 | 5.69 | 2.5 | 4.37 | -2.23 | -2.7 | 3.72 | 11.2 | 5.57 | 41.3 | -1.14 | – | 7.69 | 10.1 | 7.48 | 8.79 | 4.51
13 | NC(=O)c1ccc(-c2nc(-c3ccccn3)c(-c3ccc4c(c3)OCO4)[nH]2)cc1 | -0.14 | 3.69 | 5.27 | -0.48 | -1 | 1.89 | 2.37 | 1.11 | -0.31 | 2.08 | 1.12 | 2.51 | 7.17 | 0.96 | -2.34 | – | – | – | – | -6.15
14 | NCc1ccc(-c2nc(-c3ccc(Cl)c(O)c3)c(-c3ccncc3)[nH]2)cc1 | 2.75 | 4.3 | 32.8 | 19.8 | 70.6 | -0.2 | 3.28 | 2.87 | -1.84 | 0.69 | 5.26 | 5.85 | 37.7 | 0.84 | 1.92 | – | – | – | – | 6.34
